Bioassay records deposited in PubChem BioAssay by National Center for Advancing Translational Sciences (NCATS).
Compounds with a hit are over-represented: about 5.3% of the library has one in this group of screens.
Marburg entry inh: qHTS for inhibitors of binding or entry into cells for Marburg Virus | Marburg virus pseudotyped entry inhibition, cell reporter | Potency, µM (series often up to 37.8 µM), hits mostly inhibitors | actives 1.8% (n = 300,000); calls by dose curve; tested in HEK293 cells
Lassa entry inh: qHTS for Inhibitors of binding or entry into cells for Lassa Virus | Lassa virus pseudotype entry inhibition, cell reporter | actives 1.2% (n = 300,000) | AID 540256, 2011 | Potency, µM (titrated, usually from 37.9 µM), usual class: inhibitors; calls by dose curve; tested in HEK293 cells; note: nearly all actives have a fitted effect of over 50% in size
FMDV antiviral: High Throughput Screening for Foot and Mouth Disease Virus Antivirals. FMDV antiviral cell-based qHTS. Potency, µM (top dose mostly 57.9 µM), most hits filed as inhibitors. actives 1.2% (n = 410,000). AID 1159524, 2015; calls by dose curve; tested in HEK293T cells; note: read-out not given here; nearly all actives have a fitted effect of over 45% in size
VACV Venus inh: qHTS for Stage-Specific Inhibitors of Vaccinia Orthopoxvirus: Venus Reporter Primary qHTS. Vaccinia virus Venus reporter expression, fluorescence. Potency, µM (top dose mostly 36.5 µM), hits mostly inhibitors. actives 0.46% (n = 330,000). AID 720580, 2013; calls by dose curve; tested in A549 cells; note: nearly all actives have a fitted effect of over 30% in size
HCV inhibitor: qHTS Assay for Inhibitors of Hepatitis C Virus (HCV). Huh7.5.1 HCVcc-Cre infection, luciferase reporter, 44 h. AID 651820, 2012. Potency, µM (titrated, usually from 41.8 µM), actives largely listed as inhibitors. actives 3.4% (n = 340,000); active = well fitted inhibition curve with a large enough effect; inconclusive = small, poorly fitted or top-dose-only effect, or another doubt; inactive = no such curve, though single readings can be large or run the other way
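After 44 h co-culture of compound, cells and HCVcc-Cre (~0.5 moi), substrate is added for 15 min at room temperature and luciferase measured over 15 sec. Cells were seeded at 1,000/well and pre-cultured 4 h.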
Vaccinia mCherry: qHTS for Stage-Specific Inhibitors of Vaccinia Orthopoxvirus: mCherry Reporter Primary qHTS. Vaccinia virus mCherry reporter infection, fluorescence. Potency, µM (doses to about 36.5 µM), hits mostly inhibitors. actives 0.63% (n = 310,000). AID 720579, 2013; calls by dose curve; tested in A549 cells; note: nearly all actives have a fitted effect of over 35% in size
Hits are given with their value; 0 = inactive; ? = inconclusive; - = not tested or not shown; ! = not active in a repeat; [ ] = another dose, or the depositor's remark.

SMILES	Marburg entry inh	Lassa entry inh	FMDV antiviral	VACV Venus inh	HCV inhibitor	Vaccinia mCherry
Nc1nc2ccccc2n1CCOc1ccc(Cl)cc1	?	0	0	0	0	0
CC1CC(C)(O)CC(C(O)CC2CC(=O)NC(=O)C2)C1=O (configuration not stated)	0.1µM	0.398µM	?	35.5µM	?	?
COc1ccc(CCNCC(O)COc2ccc(OC)cc2C(C)(C)C)cc1 (configuration not stated)	?	?	0	0	?	?
COc1ccc(CN(C)C(=O)Cn2cnc3c(SC)nc(N)nc32)cc1OC	-	-	0	0	4.5µM	0
Cc1cc(C(=O)NCc2nc(-c3cccc(NC(=O)c4ccccc4)c3)oc2C)nc(C)n1	-	-	?	0	-	0
CCOC(=O)C1(Cc2cccc(OC)c2)CCN(Cc2cccc(OCC)c2O)CC1	7.1µM	0	?	0	?	0
Cc1ccc(S(=O)(=O)N[C@@H](Cc2ccccc2)C(=O)CCl)cc1	10.3µM	4.61µM	31.6µM	?	0	0
CC(C)NC(=O)c1ccc(-c2cccc(C(F)(F)F)c2)o1	?	0	0	0	0	-
FC(F)(F)c1cccc(N2CCN(C(=S)NCC3CCCO3)CC2)c1 (configuration not stated)	?	?	?	0	11µM	0
Clc1ccsc1-c1csc(-c2cccnc2)n1	?	0	0	?	14µM	-
CNC(=O)C[C@H](C(=O)O)c1ccc(OC(C)C)cc1	0	-	-	-	-	-
C=CCC12OC3(OC)CC1[C@H](C)[C@@H](c1ccccc1)C2[C@]3(O)CC=C (some centres not stated)	0	-	-	-	-	-
O=Nc1ccc2oc(=O)ccc2c1	13µM	?	-	-	-	-
COc1ccc(-c2c(C)nn3c(-c4ccccc4)cc(C)nc23)cc1	-	-	0	0	11µM	0
O=C(Nc1ccccc1C(=O)NCc1ccco1)Nc1cccc2ccccc12	-	-	0	?	11µM	0
O=C(NC1CCCCC1)C(c1ccccn1)N(C(=O)Cc1cccs1)c1ccc(Cl)cc1 (configuration not stated)	10µM	0	0	-	0	-
O=C(COc1ccc(Br)cc1CO)Nc1ccccc1	0	0	0	-	16µM	-
CC(O)CNc1nc2c(c(=O)n(C)c(=O)n2C)n1CCc1ccccc1 (configuration not stated)	0	0	?	0	28µM	0[1.46 µM]
CCN(CC)c1ccc(/C=N/NC(=O)CNC(=O)C2COc3ccccc3O2)c(O)c1 (configuration not stated)	4.47µM	11.2µM	0	?	11.2µM	2.82µM
COc1ccc(OCC(=O)Nc2ccc3c(c2)N(C)C(=O)c2ccccc2S3)cc1	-	0	?	0	-	0
COc1cccc(/C=C2\SC(=S)N(CCCC(=O)NC3=NCCS3)C2=O)c1	-	-	0	-	0	-
O=S(=O)(c1ccc(Cl)cc1)c1cnc2ccccc2n1	0	?	25µM	0	?	0
O=C(N/N=C/c1sc(N2CCOCC2)nc1-c1ccccc1)c1ccccc1F	0	?	?	0	?	0
CCOC(=O)c1c(NC(=O)Cn2nnc3ccccc32)sc2c1CCC(C)C2 (configuration not stated)	?	0	0	?	1.6µM	-
COc1ccc(C2(C(=O)NCC3Cc4cccc(-c5cccnc5)c4O3)CCCC2)cc1 (configuration not stated)	-	-	0	0	-	0
SMILES	Marburg entry inh	Lassa entry inh	FMDV antiviral	VACV Venus inh	HCV inhibitor	Vaccinia mCherry
C=CCC1(CC=C)CCCN1C(=O)c1cc(COc2cccc(C(F)(F)F)c2)on1	10µM	?	0	0	-	0
CNc1nc(N)c([N+](=O)[O-])c(Nc2cccc(Cl)c2)n1	-	-	0	-	8.91µM	-
O=C(NCCN1CCOCC1)c1ccc2c(c1)N(Cc1ccccc1F)C(=O)c1ccccc1S2(=O)=O	-	-	0	-	0	-
Cn1c(=O)n(CC(=O)OCc2ccccc2)c(=O)c2c1nc1n2CCCN1C1CCCCC1	?	?	28µM	0	0	-
COC(=O)c1ccccc1NC(=O)CSc1nc2ccccc2nc1Cc1ccc(F)cc1	-	?	0	0	-	0
CCOC(=O)c1nnn(-c2nc(N3CCCC3)nc(N3CCCC3)n2)c1-c1ccccc1	0	?	0	-	18µM	-
O=C(O/N=C\c1ccc(N2CCCCC2)c([N+](=O)[O-])c1)c1cccc(Cl)c1	0	0	0	0	0	0
Cc1ccc(NC(=O)N(Cc2ccc3c(c2)OCO3)C2CCN(Cc3ccccc3)CC2)cc1Cl	-	11µM	0	?	-	?
Cc1ccc(NS(=O)(=O)c2cccc(C(=O)NC3CCN(Cc4ccccc4)CC3)c2)cc1	?	0	0	?	12.6µM	?
COC(=O)c1[nH]c2cc(OC)ccc2c1NC(=O)CCN1CCSCC1	0	0	0	0	0	0
Cc1ccc(S(=O)(=O)C(NC(=O)c2ccccc2)=C(Cl)Cl)cc1	?	?	13µM	?	?	?
Fc1cnc(N2CCN(c3ccccc3)CC2)nc1N1CCN(c2ccccc2)CC1	?	?	20µM	0	?	0
COc1ccc(-c2oc3ccccc3c2C#Cc2cncn2C)cc1	-	-	0	?	2.8µM	?
CC(=O)c1ccc(F)c(-c2cc(C)cc3c2OC(CNC(=O)C(C)n2nc(C)cc2C)C3)c1 (configuration not stated)	-	-	0	0	-	0
O=[N+]([O-])c1cc(/C=N/NC(=S)Nc2ccccc2Cl)ccc1Cl	8.9µM	?	0	?	?	?
CC1(C)CC(N2CCN(Cc3ccccc3)CC2)=CC(=[N+]2CCCCC2)C1	6.51µM	?	?	0	?	0
COc1ccc(C(=O)Nc2nnc(SCc3cc(=O)n4cc(Cl)ccc4n3)s2)cc1	-	0	0	0	-	0
COc1cc(=O)n2c(c1C(=O)NCc1ccco1)CCN(C(=O)c1ccccc1-c1ncc[nH]1)CC2	-	-	0	0	-	0
COc1cccc(N2CCc3c(C)nc4ccc(Cl)cc4c32)c1	11.2µM	?	?	?	?	0
Cc1cc(SCC(=O)c2ccc(O)c(O)c2)n2nc(C)c(-c3ccccc3)c2n1	-	-	0	0	11.2µM	11.2µM
C[C@@H]1CN([C@@H](C)CO)C(=O)c2cc(NC(=O)CCC(F)(F)F)ccc2O[C@H]1CN(C)Cc1ccc(Cl)c(Cl)c1	-	-	?	?	0	?
CCc1noc(C)c1C(=O)Nc1cc(S(=O)(=O)N2CCCCC2)ccc1N(C)C	?	?	0	0	0	0
CC(=O)c1c(C)[nH]c(C(=O)CSc2ccc(F)cc2)c1C	?	?	0	0	13µM	0
Cc1ccc(N2C(=O)N(CC(=O)Nc3ccc(F)c(F)c3)C(=O)C2C)cc1 (configuration not stated)	?	0	0	0	0	0
CCNCc1cc(Br)c(OCC(=O)Nc2ccccc2)c(OC)c1	?	0	0	-	10µM	-
O=C(Nc1ccccc1C(F)(F)F)N1CCC(CN2CCc3ccccc3C2)CC1	-	0	0	0	-	0
CCC(C)(C)c1ccc(Oc2cccc(C(=O)O)c2)cc1	0	0	0	0	0	0
COc1ccc(NC(=O)C2C3C=CC4(O3)C2C(=O)N(CCN2CCCCC2)C4C(=O)NC2CCCC(C)C2C)cc1 (configuration not stated)	5.01µM	0	0	0	0	0
COc1cc(C(=O)Nc2cc(C)c(O)c(-c3nc4ccccc4s3)c2)cc(OC)c1OC	0	0	0	0	-	0
CC(C)Cn1c(SCC(=O)N2CCCc3ccccc32)nc2ccccc2c1=O	?	?	?	0	?	0
